The panel holds about 79,000 compounds, 15% with a hit somewhere; the sample as a whole holds those more often. The source made the active and inactive calls. Rule as the data show it: active = growth inhibition above about 70%; inactive = the rest.
Legend:
[1] = NCI Yeast Anticancer Drug Screen. Data for the wt2 strain (AID 169);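 also: 0% = growth of vehicle-treated yeast cultures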; settings: S. cerevisiae wt2 strain growth inhibition, active compounds read high
Procedure, shortened: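 The panel's yeast strains carry defined changes in DNA repair or cell cycle genes. Each strain is grown with compound, and growth loss is scored relative to vehicle.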

[2] = NCI Yeast Anticancer Drug Screen. Data for the mlh1 strain (AID 171);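 also: 0% = growth of vehicle-treated control cultures of the same strain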; settings: S. cerevisiae mlh1 strain growth inhibition, active compounds read high
Procedure, shortened: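 Inhibition values reflect reduced yeast growth in the presence of compound, referenced to vehicle controls, using a strain chosen for its alteration in DNA repair or cell cycle control.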

[3] = NCI Yeast Anticancer Drug Screen. Data for the sgs1 strain (AID 173);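 also: 0% = growth of vehicle-only control cultures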; settings: S. cerevisiae sgs1 mutant, active compounds read high
Procedure, shortened: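 Vehicle-treated cultures served as reference for growth inhibition of a yeast strain altered in DNA damage repair or cell cycle control after compound exposure.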

[4] = NCI Yeast Anticancer Drug Screen. Data for the mlh1 rad18 strain (AID 175); settings: S. cerevisiae mlh1 rad18 strain growth inhibition, active compounds read high
Procedure, shortened: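 Inhibition values reflect reduced growth of mutant yeast versus vehicle-treated controls following compound exposure; the mutations affect DNA damage repair.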

[5] = NCI Yeast Anticancer Drug Screen. Data for the rad18 strain (AID 177); settings: S. cerevisiae rad18 mutant growth inhibition, active compounds read high
Procedure, shortened: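 Steps: expose repair-mutant yeast to compound; measure growth; express as inhibition relative to vehicle control.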

[6] = NCI Yeast Anticancer Drug Screen. Data for the rad52 strain (AID 147);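 also: 0% = growth of vehicle-treated control cultures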; settings: S. cerevisiae rad52 mutant growth inhibition, active compounds read high
Procedure, shortened: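 Inhibition of yeast growth, referenced to vehicle controls, was the measured output for a strain with defective DNA damage repair.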

[7] = NCI Yeast Anticancer Drug Screen. Data for the wt1 strain (AID 149);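 also: 0% = growth of vehicle-treated wt1 cultures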; settings: S. cerevisiae wt1 strain (SPY 50644) growth inhibition, active compounds read high
Procedure, shortened: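 wt1 strain grown with compound or vehicle; inhibition taken from the growth difference.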

[8] = NCI Yeast Anticancer Drug Screen. Data for the rad50EPP+ strain (AID 151);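 also: 0% = growth of vehicle-treated control cultures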; settings: S. cerevisiae rad50 mutant strain, active compounds read high
Procedure, shortened: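 Genetically defined yeast (rad50EPP+, DNA damage repair alteration) is grown with compound, and inhibition of growth is expressed relative to vehicle-treated controls.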

[9] = NCI Yeast Anticancer Drug Screen. Data for the mgt1 strain (AID 153); settings: S. cerevisiae mgt1 mutant growth inhibition, active compounds read high
Procedure, shortened: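 In the mgt1 strain, test compounds were added and growth inhibition was determined relative to vehicle-treated controls.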

[10] = NCI Yeast Anticancer Drug Screen. Data for the rad50 strain (AID 155);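 also: 0% = growth of vehicle-only cultures of the same strain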; settings: S. cerevisiae rad50 strain growth inhibition, active compounds read high
Procedure, shortened: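 DNA repair mutant yeast, compound exposure, growth read-out; inhibition is taken relative to vehicle.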

[11] = NCI Yeast Anticancer Drug Screen. Data for the mec2-1 strain (AID 157); settings: S. cerevisiae mec2-1 strain, active compounds read high
Procedure, shortened: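 Each compound was tested on mec2-1 yeast, a strain altered in DNA damage repair or cell cycle control. Growth inhibition is reported relative to vehicle.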

[12] = NCI Yeast Anticancer Drug Screen. Data for the rad14 strain (AID 159);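 also: 0% = growth of vehicle-treated control cultures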; settings: S. cerevisiae rad14 strain growth inhibition, active compounds read high
Procedure, shortened: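 DNA repair-defective yeast, compound-exposed; % growth inhibition derived by comparison with vehicle-treated controls.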

[13] = NCI Yeast Anticancer Drug Screen. Data for the sgs1 mgt1 strain (AID 161);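 also: 0% = growth of cultures given vehicle only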; settings: S. cerevisiae sgs1 mgt1 strain, active compounds read high
Procedure, shortened: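 Read-out: growth inhibition vs vehicle controls. Cells: mutant yeast strain deficient in DNA damage repair.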

[14] = NCI Yeast Anticancer Drug Screen. Data for the CLN2oe strain (AID 163);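 also: 0% = growth of vehicle-only control cultures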; settings: S. cerevisiae CLN2oe strain, active compounds read high
Procedure, shortened: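 First, the altered yeast strain was treated with each compound; second, its growth was measured; finally, inhibition was derived by comparison with vehicle controls.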

[15] = NCI Yeast Anticancer Drug Screen. Data for the cln2 rad14 strain (AID 165);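 also: 0% = growth equal to vehicle treated cultures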; settings: S. cerevisiae cln2 rad14 strain, active compounds read high
Procedure, shortened: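 Test compounds were added to cln2 rad14 yeast cultures; inhibition of growth was then determined by comparison with vehicle treatment.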

[16] = NCI Yeast Anticancer Drug Screen. Data for the bub3 strain (AID 167); settings: S. cerevisiae bub3 mutant strain, active compounds read high
Procedure, shortened: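 In this screen, a yeast mutant lacking normal mitotic checkpoint function is challenged with compound. Relative growth versus vehicle gives the inhibition value.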

[17] = at 5.0 µM (retest, dose inferred, filed as 0.5)
[18] = at 50.0 µM (retest, dose inferred, filed as 5.0)

Measured: growth inhibition

C[N+](C)(C)CC1CCCC(C[N+](C)(C)C)C1=O (stereo unspecified)
inactive: [1]; at 1.2 µM -3% | [1]; at 3.7 µM 7% | [1]; at 11.0 µM 2% | [1]; at 33.0 µM 5% | [2]; at 1.2 µM 0% | [2]; at 3.7 µM 3% | [2]; at 11.0 µM 7% | [2]; at 33.0 µM 26% | [3]; at 1.2 µM -1% | [3]; at 3.7 µM 3% | [3]; at 11.0 µM 15% | [3]; at 33.0 µM 64% | [4]; [17] 8% | [4]; [18] 62% | [5]; at 1.2 µM 1% | [5]; at 3.7 µM 13% | [5]; at 11.0 µM 44%
active: [1]; at 100.0 µM 94% | [2]; at 100.0 µM 99% | [3]; at 100.0 µM 99% | [4]; at 50.0 µM 97.2% | [5]; at 33.0 µM 93% | [5]; at 100.0 µM 98%

CC(Cc1ccccc1)N(C)Cc1nc(C2CCC([N+](=O)[O-])O2)no1 (stereo unspecified)
active: [6]; at 100.0 µM 84% | [10]; [18] 95% | [10]; at 50.0 µM 84.7% | [10]; at 100.0 µM 81% | [11]; [18] 98% | [12]; at 33.0 µM 70% | [12]; at 100.0 µM 93% | [13]; [18] 99% | [13]; at 50.0 µM 85.3% | [14]; at 100.0 µM 93% | [15]; [18] 94% | [15]; at 50.0 µM 88% | [16]; [18] 100% | [16]; at 50.0 µM 90% | [16]; at 100.0 µM 79% | [4]; [18] 97% | [4]; at 50.0 µM 80.2% | [5]; at 33.0 µM 86% | [5]; at 100.0 µM 95%
inactive: [6]; at 1.2 µM 6% | [6]; at 3.7 µM 14% | [6]; at 11.0 µM 22% | [6]; at 33.0 µM 53% | [7]; at 1.2 µM -1% | [7]; at 3.7 µM 0% | [7]; at 11.0 µM 2% | [7]; at 33.0 µM 3% | [7]; at 100.0 µM 8% | [8]; at 1.2 µM 5% | [8]; at 3.7 µM 14% | [8]; at 11.0 µM 27% | [8]; at 33.0 µM 44% | [8]; at 100.0 µM 42% | [9]; at 1.2 µM 1% | [9]; at 3.7 µM -1% | [9]; at 11.0 µM 13% | [9]; at 33.0 µM 25% | [9]; at 100.0 µM 49% | [10]; at 1.2 µM 4% | [10]; at 3.7 µM 10% | [10]; [17] 17% | [10]; at 11.0 µM 10% | [10]; at 33.0 µM 46% | [11]; at 1.2 µM 4% | [11]; at 3.7 µM 2% | [11]; [17] 18% | [11]; at 11.0 µM 4% | [11]; at 33.0 µM 17% | [11]; at 50.0 µM 66% | [11]; at 100.0 µM 33% | [12]; at 1.2 µM 5% | [12]; at 3.7 µM 14% | [12]; at 11.0 µM 45% | [13]; [17] 35% | [14]; at 1.2 µM -1% | [14]; at 3.7 µM 1% | [14]; at 11.0 µM 8% | [14]; at 33.0 µM 48% | [15]; [17] 5% | [16]; at 1.2 µM 0% | [16]; at 3.7 µM 9% | [16]; [17] -16% | [16]; at 11.0 µM 20% | [16]; at 33.0 µM 54% | [1]; at 1.2 µM 0% | [1]; at 3.7 µM 3% | [1]; at 11.0 µM 9% | [1]; at 33.0 µM 27% | [1]; at 100.0 µM 34% | [2]; at 1.2 µM -1% | [2]; at 3.7 µM -3% | [2]; at 11.0 µM 2% | [2]; at 33.0 µM 14% | [2]; at 100.0 µM 17% | [3]; at 1.2 µM -26% | [3]; at 3.7 µM 5% | [3]; at 11.0 µM 20% | [3]; at 33.0 µM 50% | [3]; at 100.0 µM 67% | [4]; [17] 47% | [5]; at 1.2 µM 14% | [5]; at 3.7 µM 36% | [5]; at 11.0 µM 69%

— PubChem BioAssay (NCI)
